Mtb bLac sens: beta-lactam sensitization of Mtb H37Rv; M. tuberculosis H37Rv growth with meropenem, percent inhibition; inhibition, % at 25 µM; 0.27% of 330,000 active; AID 434955; call rule not given here;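 also: growth measured after seven days incubation then overnight dye step; 0% = bacteria only wells and 100% = bacteria with antibiotic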
Sa ugtP lethal: kills S. aureus RN4220 lacking UgtP. AID 1259309. S. aureus RN4220 ugtP deletion, OD600 growth, 16 h. 0.54% of 330,000 active. growth inhibition, % (concentration not given with the values); in the data active = growth inhibition above about 68%;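 also: plate controls were untreated wells for no effect and antibiotic for full effect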
SARS 3CLpro inh: SARS-CoV 3CLpro protease inhibition; recombinant SARS-CoV 3CLpro, quenched FRET peptide cleavage; inhibition, % at 6 µM; 0.14% of 290,000 active; in the data active = inhibition above about 12%
RN4220 kill: S. aureus RN4220 growth inhibition | OD600, 16 h | inhibition, % (concentration not given with the values) | 0.33% of 330,000 active; in the data active = inhibition above about 85%;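 also: plate controls were untreated cells for no effect and reference antibiotic for full effect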
MazF activator: increases E. coli MazEF RNase cleavage of RNA; P0AE70; FAM/BHQ RNA-DNA oligo cleavage fluorescence, 5 h; activation, % at 20 µM; 0.32% of 350,000 active; in the data active = activation above about 50%
Target sequence (P0AE70 whole entry, looked up): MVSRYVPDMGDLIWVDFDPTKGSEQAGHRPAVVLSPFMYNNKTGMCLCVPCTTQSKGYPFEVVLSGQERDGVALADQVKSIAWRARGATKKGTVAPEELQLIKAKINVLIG
CCHF vOTU inh: blocks the CCHF virus ovarian tumor domain protease | CCHFV vOTU protease, Pep-AMC fluorescence | AID 651958 | inhibition, % at 11.5 µM | 0.55% of 370,000 active; in the data active = inhibition above about 30%; also: 0% = vehicle wells with enzyme and 100% = no enzyme wells
Starred values were filed as active, the others as inactive; / = no result given; + = active, no number. Rows were chosen to be rich in hits. Some 1.3% of all compounds tested hit in one or more screens of this group.

SMILES	Mtb bLac sens	Sa ugtP lethal	SARS 3CLpro inh	RN4220 kill	MazF activator	CCHF vOTU inh
COc1ccc(OC)c(C=NNC(=O)CSc2nnc(C)n2-c2ccccc2)c1	/	4.6	/	5.6	/	/
O=c1c2ccccc2nc(/C=C/c2ccc([N+](=O)[O-])o2)n1CCCO	100.1	99.0*	-2.9	113.5*	2.4	10.8
CCn1cc(C(=O)O)c(=O)c2cc(F)c(N3CCN(C(=S)NC(=O)c4ccc(OC)cc4)CC3)cc21	34.3	98.9*	-4.0	98.8*	8.8	3.1
C/C(C=NNC(=O)CSc1n[nH]c(=O)[nH]c1=O)=C\c1ccccc1	/	4.6	/	5.6	/	/
O=[N+]([O-])c1cc(C(F)(F)F)ccc1NCCNC(=S)Nc1ccc(Cl)cc1	75.4	90.2*	4.1	85.2*	-4.1	-5.7
Cc1cc(Br)cn2c(Cc3ccccc3C(F)(F)F)c(-c3ccccc3)nc12	/	/	/	/	/	2.5
CS(=O)(=O)C1=NN2C(=N)/C(=C\c3ccc(OC(=O)c4ccco4)cc3)C(=O)N=C2S1	75.7	4.9	2.2	9.8	0.8	-0.1
O=C(Nc1ccc(Cl)cc1)N1CCOC12CCCCC2	-8.5	0.4	-1.4	-0.6	8.6	-11.6
CC(=NNC(=O)Cc1c(C)[nH][nH]c1=O)c1ccc2ccccc2c1	/	1.3	/	4.6	/	/
O=C(Nc1ccc(Cl)cc1C(=O)O)c1ccc2c(c1)C(=O)N(Cc1ccco1)C2=O	-4.9	99.8*	2.0	66.3	-3.9	3.7
CC(=O)OC1CC[C@@]2(C)C(=CCC3C2CC[C@]2(C)C(=O)CCC32)C1 (some centres not stated)	/	87.1*	/	-4.9	/	/
O=c1[nH]c(=O)n(C2CCCCC2)c(O)c1/C=C/C=Nc1ccccc1	1.1	-1.1	0.6	5.6	95.6*	-4.8
CC(=O)c1cccc(-c2ccc3c(=O)[nH]c(Nc4ccccc4)cc3c2)c1	1.8	-17.4	/	-2.7	-0.1	104.4*
NC(=O)c1ccc(N=C2C(=O)Nc3ccc([N+](=O)[O-])cc32)cc1	3.3	3.6	3.0	-2.9	9.0	116.5*
O=C(COc1ccc(C=NNS(=O)(=O)c2ccccc2)cc1)NCc1ccccc1	/	-1.7	/	5.5	/	/
Cc1ccc(S(=O)(=O)c2cc3c(=O)n4ccccc4nc3n(C)c2=N)cc1C	-9.4	3.4	-2.5	0.7	7.0	-12.8
Oc1cccc(-c2nc3c4c(ncn3n2)-c2ccccc2CC42CCCC2)c1	73.3	88.8*	1.6	31.2	-5.5	22.6
O=C(C1COc2ccccc2O1)N1CCN(c2ccccc2O)CC1 (configuration not stated)	-1.1	4.6	/	6.7	5.1	3.4
CCCCCCC[N+](CC)(CC)CCCCc1ccc(Cl)cc1	57.6	100.3*	/	94.5*	2.4	15.4
N#C/C(=C\c1ccc[nH]1)C(=O)Nc1ccccc1F	1.0	1.3	0.8	3.1	2.6	14.8
Cc1ccc(S(=O)(=O)N(CC(=O)NN=Cc2cccc(Cl)c2)c2cccc3cccnc23)cc1	/	-5.5	/	0.4	/	/
CN(C)c1ccc(C=Cc2cc[n+](C)c3ccccc23)cc1	/	92.6*	/	94.7*	/	/
O=C(NCC1CCCO1)C(=O)NN=Cc1ccccc1C(=O)O (configuration not stated)	/	-5.9	/	31.0	/	/
O=C(NC1CCCC1)c1cnn2c(C(F)(F)F)cc(-c3ccc4c(c3)OCO4)nc12	-3.6	12.8	3.6	10.6	76.3*	/
CC(C)c1nnc(N2C(=O)C(O)=C(C(=O)c3cccs3)C2c2ccccc2)s1 (configuration not stated)	/	0.3	-5.7	-1.0	172.0*	3.4
SMILES	Mtb bLac sens	Sa ugtP lethal	SARS 3CLpro inh	RN4220 kill	MazF activator	CCHF vOTU inh
CCCOC(=O)c1c(-c2ccccc2)nc(CC)c(C(=O)SCC)c1CCC	-4.4	94.5*	/	-1.7	-7.2	6.0
Cc1ccsc1C=c1sc2ncnn2c1=O	/	6.7	/	3.4	/	/
CC(=NNC(=O)c1ccc2c(c1)OCO2)c1ccc2c(c1)OCO2	/	3.5	/	-7.1	/	/
Cc1cccc(-n2c(C)cc(C=C3C(=O)c4ccccc4C3=O)c2C)c1	87.7	3.4	3.8	3.4	596.6*	-7.2
COc1ccccc1C=NNC(=O)CC(=O)NC1CCCCC1	/	7.7	/	7.8	/	/
CCN(Cc1ccccc1)c1ccc(C=NN2CCOCC2)cc1	/	4.1	/	3.0	/	/
Cc1nn(-c2ccccc2)c2c1C1(C(=O)N(C(C)C)c3ccccc31)C(C#N)=C(N)O2 (configuration not stated)	60.5	66.8	2.0	91.7*	2.5	6.4
C=CCNC(=O)c1cn(CC)c2cc(N3CCN(C(=O)c4ccco4)CC3)c(F)cc2c1=O	86.5	98.1*	-2.9	94.1*	-19.1	-34.6
COc1cccc(-c2sc3ccc(OC)cc3c2-c2ccc(OCCN3CCCC3)cc2)c1	/	90.4*	/	95.3*	6.9	/
O=C(O)C(=Cc1cccc([N+](=O)[O-])c1)c1ccccc1	/	/	/	/	2.2	-5.1
O=C(NN=CCCc1ccccc1)c1ccc(CN2c3cccc4cccc(c34)S2(=O)=O)cc1	/	3.6	/	2.2	/	/
COc1ccc2sc(-c3ccccc3OC)c(-c3ccc(OCCN(C)C)cc3)c2c1	/	88.0*	/	1.9	4.9	3.5
CCCCn1c(=O)c(C(=O)Nc2cnccn2)c(O)c2ccccc21	97.4	83.1*	-1.2	67.7	-6.5	8.4
COc1cc(OC)c([C@H]2C=C(C)[C@H]3C[C@@H]2C3(C)C)c(OC)c1	16.5	94.1*	/	-6.6	0.7	-10.0
CSC1=N/C(=C\c2ccc(C)s2)C(=O)S1	3.6	12.7	1.1	1.4	532.4*	-4.8
Cc1ccc(NC=C(C#N)c2ccsc2)cc1	/	1.3	/	3.9	/	/
O=C(CSc1ncccn1)NN=Cc1ccc2c(c1)OCO2	/	-4.3	/	-0.4	/	/
COc1ccc(C(C)=NNC(=O)c2cc(-c3cccnc3)nc3ccccc23)cc1	/	-2.6	/	-2.6	/	/
Cc1cc(C)c2nc(SCC(=O)Nc3cc(C)on3)c(C#N)cc2c1	7.0	11.7	0.4	-2.1	58.9*	0.3
Cc1ccc(C2C(C(=O)c3ccco3)=C(O)C(=O)N2c2nnc(C)s2)cc1 (configuration not stated)	-6.4	-4.7	2.2	19.6	22.4	1.5
NC(Cc1cccc2ccccc12)=NOC(=O)c1ccc2c(c1)OCO2	/	-9.3	/	-0.7	/	/
COc1ccc(CCN2C(=O)CSC2=NNC(=O)c2ccc(C(C)(C)C)cc2)cc1OC	/	0.5	/	1.7	/	/
CN(C)c1ccc(/C=C/c2cc[n+](C)c3ccccc23)cc1	/	/	-4.2	/	7.0	10.5
CSC(=C[N+](=O)[O-])Nc1ccc(Cl)cc1	/	7.9	/	8.1	/	/
COC(=O)C(C)C1C[C@@]1(C)C(NC(=O)OCc1ccccc1)c1ccccc1 (some centres not stated)	/	-1.2	/	5.1	/	/
COc1ccc(N2C(=O)NC(=O)/C(=C\c3cn(C)c4ccccc34)C2=O)cc1	-5.9	-12.1	1.4	1.2	290.0*	/
